# An excerpt weighted towards active compounds, which were near 9.3% of everything screened.
# ELG1 repair inh: inhibitors of ELG1-dependent DNA repair in HEK293T cells; HEK293T ELG1-luciferase reporter, luminescence, 16 h; DNA damage induced by 5-fluorouridine; Potency, µM (highest dose often 46.1 µM), inactives show top-dose activity change, negative = inhibition, actives largely listed as inhibitors; 2.3% of 330,000 active; further: on the % scale 0 is the no-effect control and ±100 the full control effect; nearly all actives have a fitted effect of over 55% in size
#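 Cells (2,000 per well) received 5-fluorouridine plus test compound or DMSO and were incubated 16 hr at 37 °C, 5% CO2. Luciferase activity was read by luminescence 30 min after ONE-Glo addition; signal suppression marked inhibition of damage-induced ELG1 function.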
# SMN2 splice enh: enhancers of SMN2 splice variant expression; AID 1458; 2.8% of 210,000 active; HEK293 SMN2-luciferase splicing reporter, luminescence, 30-36 h; Potency, µM (titrated, usually from 46.1 µM), for the others: at the highest dose activity change, positive = activation, hits mostly activators; further: % of control where 0% means no effect; nearly all actives have a fitted effect of over 55% in size
#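 HEK293 cells carry an SMN2 […]–luciferase reporter in which exon 7 inclusion puts luciferase in frame. Cells were plated 10-12 h before compound addition, then incubated 30-36 h at 37C. ONE-Glo luminescence was read; sodium butyrate at 4.5 mM final served as control.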
# NPC1 prom act: NPC1 promoter activation | Huh7 NPC1 promoter luciferase reporter, 24 h | 2.4% of 320,000 active | Potency, µM (highest dose often 9.22 µM), for the others: top-dose activation, most hits filed as activators | AID 485313; further: % of control where 0% means no effect; nearly all actives have a fitted effect of over 60% in size
#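 In 1536-well qHTS, Huh7 cells harboring an NPC1 promoter–luciferase construct received compound for 24 h; activation was quantified by luminescence following luciferase reagent addition.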
# FLuc counter: counter-screen for miR-21 project: firefly luciferase inhibitors or activators; 6.9% of 360,000 active; Potency, µM (doses to about 57.5 µM), inactives show top-dose activity change, negative = inhibition, actives largely listed as inhibitors; P08659; purified FLuc, Km substrates, luminescence inhibition;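 further: plate controls were vehicle for no effect and reference inhibitor for full effect; nearly all actives have a fitted effect of over 55% in size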
# Target sequence (P08659 whole entry, looked up): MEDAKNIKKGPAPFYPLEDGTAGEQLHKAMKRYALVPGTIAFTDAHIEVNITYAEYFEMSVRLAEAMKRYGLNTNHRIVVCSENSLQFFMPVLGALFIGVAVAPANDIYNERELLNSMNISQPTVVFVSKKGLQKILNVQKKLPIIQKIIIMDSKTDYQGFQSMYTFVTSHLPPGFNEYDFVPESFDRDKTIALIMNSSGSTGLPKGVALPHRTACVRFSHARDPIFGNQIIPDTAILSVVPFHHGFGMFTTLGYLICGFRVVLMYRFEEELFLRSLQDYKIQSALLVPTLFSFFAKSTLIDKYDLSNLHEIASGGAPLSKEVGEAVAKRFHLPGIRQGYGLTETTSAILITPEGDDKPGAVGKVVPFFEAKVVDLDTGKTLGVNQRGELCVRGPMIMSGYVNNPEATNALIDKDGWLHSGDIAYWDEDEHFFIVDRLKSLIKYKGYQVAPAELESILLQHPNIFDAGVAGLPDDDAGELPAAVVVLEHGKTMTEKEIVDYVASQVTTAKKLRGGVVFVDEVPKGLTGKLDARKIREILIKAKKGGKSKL
#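 Biochemical qHTS of compounds, final roughly 60 µM downward over six points, against 10 nM purified firefly luciferase using Km concentrations of substrates (10 uM D-luciferin, 10 uM ATP) in Tris acetate pH 7.5 buffer; luminescence output.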
# Rab9 prom act: activators of Rab9 promoter; Huh7 Rab9 promoter-luciferase reporter, luminescence, 24 h; Potency, µM (titrated, usually from 9.22 µM), inactives show top-dose activation, negative = inhibition, usual class: activators; 2.8% of 320,000 active; further: % of control where 0% means no effect; nearly all actives have a fitted effect of over 60% in size
#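 Huh7 cells stably carrying a Rab9 promoter-luciferase reporter, 1500 cells per well in OP-MEM I with 10% FBS, treated with compound 24 hours at 37C. Luciferase activity read by luminescence after 10 minutes with Amplite reagent.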
# ELG1 genotoxic: induces genotoxicity in HEK293T cells with luciferase-tagged ELG1; HEK293T ELG1-luciferase reporter, luminescence, 16 h; 1.3% of 330,000 active; Potency, µM (series often up to 46 µM), for the others: at the highest dose activity change, positive = activation, actives largely listed as activators; further: % of control where 0% means no effect; nearly all actives have a fitted effect of over 60% in size
#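 Screening used a luciferase reporter fused to human ELG1 in HEK293T cells. Luminescence was read on a CCD plate imager after 16 hr exposure and 30 min ONE-Glo incubation.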
# The depositor's hits bear a star; ? = inconclusive; · = no result given; [ ] = dose if it differs, or a comment. The call rests on the fitted dose curve; in most records, active means well fitted curve in the direction sought with a large enough effect; inconclusive means small, poorly fitted or top-dose-only effect, or another doubt; inactive means no such curve, though single readings can be large; an effect the other way counts as inactive or inconclusive. Potency means the concentration at half of the fitted maximal effect.
SMILES,ELG1 repair inh,SMN2 splice enh,NPC1 prom act,FLuc counter,Rab9 prom act,ELG1 genotoxic
COc1ccc(C(=O)N2CCCC(c3ccccc3)C2)cc1 (stereo unspecified),3.7%,-8.6%,0.9%,-2.4%,0.6%,0.7%
Cc1ccc(N/N=C/c2cccnc2)cc1,?,?,?,16.9µM*,?,?
CCOc1ccc(NC(=O)Cn2sc3nc(C)cc(C)c3c2=O)cc1,1.1%,·,-2.2%,?,-1.9%,-0.6%
NS(=O)(=O)c1ccc(-c2ccc(/C=N/NC(=O)c3ccccc3O)o2)cc1,-14.9%,·,-2.3%,6.75µM*,-3.3%,-4.1%
O=C(OCc1c(-c2ccccc2)ncc2ccccc12)c1cccc(Br)c1,9.2µM*,·,3.3%,3.9%,0.2%,-2.4%
CN1C(=O)C(C)(C)c2cc(S(=O)(=O)N3CCCC(C(=O)NCc4ccc(Cl)cc4)C3)ccc21 (stereo unspecified),14.6µM*,·,0.4%,-1.9%,-3.7%,-5.7%
COc1ccc(N2C(=O)c3ccccc3NC2c2cccnc2)cc1 (stereo unspecified),?,14.9%,9.4%,1.5%,-7.0%,9.2%
CCOC(=O)c1c(NC(=O)c2ccc(C)cc2)sc2c1CC(C)(C)OC2,8.2µM*,-22.9%,-0.7%,-3.6%,2.2%,-2.7%
COc1ccc(-c2cc(C(=O)Nc3ccc(C(N)=O)cc3)c3ccccc3n2)cc1,?,·,?,0.757µM*,?,6.7%
COc1ccc2c(CNC3CCCC3)c(C(=O)O)n(Cc3ccccc3C)c2c1,·,·,·,5.5%,·,·
CCN1C(=C2C(=O)c3ccccc3C2=O)C=Cc2ccccc21,17.3%,-1.9%,9.6%,?,8.8%,?
O=C(NCCc1c[nH]c2ccc(Cl)cc12)c1cccnc1,?,-10.2%,0.9%,5.5%,-9.1%,-7.9%
COc1ccccc1-c1sc2cc3c(cc2c1C#Cc1cncn1C)OCO3,-26.5%,·,·,·,·,-3.6%
Cc1ccc(OCCCN2CCOCC2)c([N+](=O)[O-])c1,?,?,?,21.3µM*,?,?
O=C(NCCO)c1ccc2c3n(nc2c1)-c1ccccc1CO3,?,·,0.501µM*,2.13µM*,2.82µM*,?
COc1cccc(/C=N/N2CCN(c3ccccc3OC)CC2)c1,?,12.6µM*,?,12µM*,3.16µM*,16.4µM*
Cc1ccc(-c2csc(N/N=C/c3ccco3)n2)c(C)c1,?,3.98µM*,14.3%,-13.4%,17.9%,18.6%
Cc1noc(C)c1S(=O)(=O)Nc1ccc(C(C)C)cc1,-0.4%,·,-3.4%,0.6%,-1.6%,-0.2%
O=C(Oc1c(CN2CCOCC2)cc(Cl)c2cccnc12)c1ccccc1,23.1µM*,-86.2%,-24.7%,-1.4%,-23.5%,-17.1%
Cn1nnnc1SCCCNCc1ccccc1OCc1ccccc1Cl,·,·,·,-4.8%,·,·
O=C(c1ccc(NS(=O)(=O)c2cccs2)cc1)N1CCOCC1,-1.8%,·,-5.6%,7.2%,-5.6%,8.5%
COc1ccc2nc(N3CCOCC3)cc(C)c2c1,?,11.2µM*,?,5.36µM*,2.82µM*,8.2µM*
CCc1ccc2oc(-c3ccc(C)c(NC(=O)c4cc([N+](=O)[O-])ccc4N4CCOCC4)c3)nc2c1,·,16.0%,·,1.69µM*,·,·
Cc1coc2c(C)c3oc(=O)c(CC(=O)NCc4ccccc4)c(C)c3cc12,·,-1.3%,·,-2.1%,·,·
Cc1nc2cnc(N3CCNCC3)nc2n(-c2ccccc2)c1=O,·,-4.0%,·,·,·,·
SMILES,ELG1 repair inh,SMN2 splice enh,NPC1 prom act,FLuc counter,Rab9 prom act,ELG1 genotoxic
COc1cc(OC)c(OC)cc1CNC(=O)c1cc(=O)[nH]c2ccccc12,7.0%,·,5.4%,-0.6%,-4.1%,-17.0%
CCCC(=O)Nc1ccc(N2CCOCC2)cc1,29.1%,-0.9%,3.9%,-4.8%,3.5%,8.2%
O=C(CCNC(=O)N1CCn2c1nc1ccccc12)NCc1ccc(Cl)cc1,?,·,-2.6%,-1.6%,-2.2%,-4.6%
O=C(c1cccc(-c2nnc(-c3ccccc3)o2)c1)N1CCCCCC1,19.0%,?,?,16.9µM*,?,?
O=c1[nH]c2ccccc2nc1/C=C(\O)c1cccs1,?,·,3.98µM*,?,3.16µM*,?
CN1CC[C@@]2(CCCN(C(=O)c3cccc(F)c3)C2)C1,·,-1.2%,·,·,·,·
CSc1nc(O)c(N=Nc2ccc(F)cc2F)c(=O)[nH]1,?,·,?,0.849µM*,25.9%[1.84 µM],?
CCC(=O)Oc1ccc(-c2nc(-c3cccnc3)no2)cc1,?,?,3.98µM*,3.38µM*,4.47µM*,?
CC(C)OC(=O)[C@@H]1CC[C@H](C)[C@@H](CCC[C@@H]2CC=C[C@H](CC#N)O2)O1,·,5.9%,·,·,·,·
Cc1ccc2nc(NC(=O)c3ccc(N4C(=O)CCC4=O)cc3)sc2c1,?,16.0%,7.8%,?,15.9%,3.4%
Fc1ccc(/C=N/Nc2cc(N3CCOCC3)ncn2)cc1,?,·,?,?,?,16.6%
COc1ccc(OC)c(/C=C/C(=O)c2ccc3c(c2)OCCO3)c1,-14.8%,·,20.0%,2.39µM*,22.8%,6.6%
Cc1ccc(OCc2ccc(C(=O)Nc3nccs3)o2)cc1C,?,31.9%,?,16.9µM*,?,-1.0%
O=C(CN1C(=O)COc2ccc(Cl)cc21)N1CCCCC1,-1.9%,·,-4.9%,1.3%,0.9%,5.2%
CN(C(=O)c1ccc(NC(=O)c2ccco2)cc1)c1ccccc1,?,·,?,16.9µM*,?,?
CCCCCCc1nc2ccccc2c(=O)n1N,12.7%,-12.3%,-1.1%,-0.9%,12.5%,7.1%
O=C(Nc1ccc(Cl)cc1)c1ccc(-c2ccccn2)s1,?,·,1.58µM*,?,2.82µM*,23.3%
CCOc1ccccc1NC(=O)Cn1c(=O)n(Cc2ccccc2)c(=O)c2c1c1cc(C)ccc1n2C,·,·,·,-5.5%,·,·
Cc1ccc(NC(=O)C(=O)NCc2ccco2)cc1,·,17.8µM*,·,-17.2%,·,·
Cc1c(NC(=O)c2cccc3c(Cl)cccc23)cccc1-c1nc2ccccc2o1,·,-1.0%,·,3.9%,·,·
